According to PubChem BioAssay (NCATS):
Where “and” joins values, the source holds several entries; their conditions need not be identical. Identical values can stand only once. Inconclusive results are not listed. Calls of active or inactive are those of the source. Calls come from the whole dose curve; as a rule, active = well fitted cell-killing curve with a large enough effect; inconclusive = small, poorly fitted or top-dose-only effect, or effect the other way; inactive = no such curve, though single readings can be large or run the other way.

Test: Viability qHTS for spleen associated tyrosine kinase inhibitor (SYKi) drug resistant MV4-11 cells (AID 1963824); note: nearly all actives have a fitted effect of over 35% in size
Conditions: SYKi-resistant MV4-11 viability, CellTiter-Glo, 72 h; series mostly up to 45 µM
Method in brief: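 SYK-inhibitor-resistant MV4-11 AML cells were seeded at 500 per well onto compound and cultured 72 hours (37 °C, 5% CO2). CellTiter-Glo was then added, and after 10 min at room temperature, luminescence gave viability.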
Potency is the fitted concentration of half-maximal effect.

Compound | Potency
O=C(N/N=C/c1ccc([N+](=O)[O-])o1)c1ccc(O)cc1 | 16.8 µM (active)
COc1ncc(Nc2ncc([C@H](C)N3CCN(S(C)(=O)=O)CC3)cc2-c2nc(C)nc(N)n2)cc1F | 2.35 µM (active)
CN1CCN(c2ccc(Nc3ncc4cc(C#N)c(=O)n(C5CCCC5)c4n3)cc2)CC1 | 0.235 µM (active)
C#Cc1cccc(Nc2ncnc3cc4c(cc23)OCCOCCOCCO4)c1 | 18.6 µM (active)
Cc1[nH]cnc1-c1ccc(Cl)cc1 | inactive
Fc1ccc2[nH]ccc2c1-c1nc(N2CCOCC2)c2sc(CN3CCN(CC4CC4)CC3)cc2n1 | 5.9 µM (active)
CNc1ncc2cc(-c3cc(NC(=O)NCCC(C)(C)C)c(F)cc3C)c(C)nc2n1 | 0.164 µM (active)
C[C@@H]1C[C@H](N)C[C@H](c2ccncc2NC(=O)c2ccc(F)c(-c3c(F)cccc3F)n2)C1 | 2.63 µM (active)
COCCc1ccc(OCC(O)CNC(C)C)cc1 (stereo not given) | inactive
CC[C@]12CCCN3CCc4c(n(c5ccccc45)C(=O)C1)[C@@H]32 | 8.41 µM (active) and 23.1 µM (active)
O=C(/C=C/c1ccccc1)NCCO | inactive
Cc1ccc(Nc2ncc3c(n2)N(C)C(=O)N(c2cc(NC(=O)c4cccc(C(F)(F)F)c4)ccc2C)C3)cn1 | 0.013 µM (active)
CS(=O)(=O)Nc1cc2occ(NC=O)c(=O)c2cc1Oc1ccccc1 | inactive
CN(C)CCC[C@@]1(c2ccc(F)cc2)OCc2cc(C#N)ccc21 | 8.41 µM (active)
CC1(C)S[C@@H]2[C@H](N=CN3CCCCCC3)C(=O)N2[C@H]1C(=O)O | inactive
CC[N+]1(CC)CCC(=C(c2ccccc2)c2ccccc2)C1C (stereo not given) | 8.2 µM (active)
COC(=O)c1ccc([C@H]2c3[nH]c4ccccc4c3C[C@H](C(=O)OC)N2C(=O)CCl)cc1 | 0.525 µM (active)
CCC(=O)c1ccc2c(c1)N(CCCN(C)C)c1ccccc1S2 | 21.1 µM (active)
C=CC(=O)Nc1cc(N2CCN(CC)CC2)ccc1Nc1cc(N(C)C(=O)Nc2c(Cl)c(OC)cc(OC)c2Cl)ncn1 | 7.42 µM (active)
NS(=O)(=O)c1cc2c(cc1Cl)NC(CC1CCCC1)NS2(=O)=O (stereo not given) | inactive

Compound | Potency
COc1cc2ncnc(Nc3cccc(Cl)c3F)c2cc1OC(=O)N1CCN(C)C[C@H]1C | 7.31 µM (active)
CC(NN)c1ccccc1 (stereo not given) | inactive
CN1CCC[C@@H]1CCO[C@](C)(c1ccccc1)c1ccc(Cl)cc1 | 18.8 µM (active)
CN1CC[C@@H](NC(=O)Nc2ccc(C#N)cc2)C[C@@H]1c1nc2ccccc2[nH]1 | 18.6 µM (active)
CC1(C)O[C@@H]2C[C@H]3[C@@H]4CCC5=CC(=O)C=C[C@]5(C)[C@@]4(F)[C@@H](O)C[C@]3(C)[C@]2(C(=O)CO)O1 | 10.6 µM (active)
Cc1nc([C@](C)(O)CO)sc1-c1cnc(N)c(O[C@H](C)c2cc(F)ccc2-n2nccn2)c1 | 8.33 µM (active)
O=C(NOCC(O)CO)c1ccc(F)c(F)c1Nc1ccc(I)cc1F (stereo not given) | 0.148 µM (active)
COc1cc2c(NC3CCN(C)CC3)nc(N3CCCN(C)CC3)nc2cc1OCCCN(C)C | 18.6 µM (active)
O=C(O)CCCC[C@@H]1SC[C@@H]2NC(=O)N[C@@H]21 | inactive
CN(C(=O)CN(CCO)CC(=O)N(C)C(C)(C)Cc1ccccc1)C(C)(C)Cc1ccccc1 | 9.44 µM (active)
CC(C)(CNC(=O)c1cccc(-c2noc(C(F)(F)F)n2)c1)c1coc(-c2ccccc2)n1 | 14.8 µM (active)
c1cc(Nc2cc(C3CC3)[nH]n2)nc(Nc2ccc3nc[nH]c3c2)n1 | 0.0184 µM (active)
O=c1cc(-c2ccccc2)oc2ccccc12 | 21.5 µM (active)
Cc1cc(N2CCOCC2)ccc1Nc1nc(NC2CCCCC2)c2[nH]cnc2n1 | 0.461 µM (active)
CCOC(=O)[C@H](CCc1ccccc1)N[C@@H](C)C(=O)N1Cc2ccccc2C[C@H]1C(=O)O | 5.96 µM (active)
CC(C)[C@](O)(c1ccc2cc(OC(F)F)c(OC(F)F)cc2c1)c1cn[nH]n1 | 14.8 µM (active)
CCN(CC)CCNC(=O)c1c(C)[nH]c(/C=C2/C(=O)Nc3ccc(-c4csc(-c5ccccc5)n4)cc32)c1C | 1.32 µM (active)
CCCOc1ccc(CCc2nc3cc(-c4c(C)noc4C)ccc3n2CCN2CCOCC2)cc1 | 5.25 µM (active)
O=C(O)c1ccccc1Nc1cccc(C(F)(F)F)c1 | inactive
COc1ccc(S(=O)(=O)N[C@@H](CNc2nc(C)nc(N3CCC(c4ccc5c(n4)NCCC5)CC3)c2C)C(=O)O)cc1 | inactive
